Sa RN4220 lethal = S. aureus RN4220 growth inhibition. OD600, 16 h. inhibition, % (no concentration beside the values). 330,000 tested, 0.33% active. AID 1259311; in the data active means inhibition above about 85%;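 further: plate controls were untreated cells for no effect and reference antibiotic for full effect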
PriA SSB inh = blocks PriA binding to SSB C-terminal tail; inhibition, % at 33 µM; 430,000 tested, 0.6% active; AlphaScreen SSBct-PriA binding, biotinylated peptide; in the data active means inhibition mostly above about 37%, no sharp cut-off; inactive means mostly below about 20%;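 further: plate controls were negative control peptide for no effect and reference peptide for full effect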
ugtP null kill = compounds lethal to S. aureus RN4220 ugtP deletion mutant | OD600 growth, 16 h | growth inhibition, % (concentration not given with the values) | 330,000 tested, 0.54% active; in the data active means growth inhibition above about 68%;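 further: plate controls were untreated wells for no effect and antibiotic for full effect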
Starred values were filed as active, the others as inactive; i = inactive; . = no result given. Sampled rows, rich in hits. Any-hit rate of the full collection: about 1%.

SMILES	Sa RN4220 lethal	PriA SSB inh	ugtP null kill
Cc1ccccc1-n1ncc2c([N+](=O)[O-])cc([N+](=O)[O-])cc21	.	64*	.
COc1ccc(-c2nnc(NC(=O)CSc3ccc(Cl)cc3)o2)c(OC)c1	.	-8	.
O=C(CN1C(=O)CCC1=O)Nc1nc(-c2ccccn2)cs1	4	51*	9
Cc1ccc(NC(=S)NC(=O)C2CCCC2)c(Br)c1	7	4	93*
O=C(NCCn1ncccc1=O)Nc1ccccc1	.	-8	.
Cc1cccc(N=Nc2ccc(N(C)C)cc2)c1	-9	55*	16
Fc1ccc(Nc2nc(NCCCn3ccnc3)nc3nc[nH]c23)cc1	.	29*	.
CCCN1CCCc2cc(CCNC(=O)c3ccccc3OC)ccc21	.	73*	.
CC(=O)c1ccc(NC(=S)NC(=O)/C=C/c2ccco2)cc1	-3	3	33
CS(=O)(=O)c1ccc2nc(NC(=O)COc3ccnc4c3CCCC4)sc2c1	.	9	.
CN(C)CCN1C(=O)C(=O)C(=C(O)c2ccc(F)cc2)C1c1ccccc1 (stereo not drawn)	.	-3	.
Cc1ccc(-c2ccc(=O)n(C(C)C(=O)Nc3ncc(C)s3)n2)cc1 (stereo not drawn)	.	-11	.
N#Cc1nc(-c2ccc(F)cc2)oc1N1CCCCC1	5	10	-5
Cc1cc(NC(=O)C(=O)NCc2ccncc2)ccc1N1CCCC1=O	.	-4	.
COCCCN1C(=O)C(=O)C(=C(O)c2ccc(S(=O)(=O)N3CCOCC3)cc2)C1c1ccc(C)cc1 (stereo not drawn)	.	-7	.
COc1ccc(S(=O)(=O)C2CCN(S(=O)(=O)c3cccc(Cl)c3C)CC2)cc1	.	-3	.
S=C(NN=Cc1ccccn1)N(Cc1ccccn1)Cc1ccccn1	.	96*	.
Cc1ccc(NC(=S)Nc2ccc(Cl)c(Cl)c2)c(OC(F)F)c1	100*	3	100*
O=C(CCl)N1c2ccccc2OCC1c1ccccc1 (stereo not drawn)	40	-7	95*
COc1ccc(OC)c(C(=O)N=c2sc3cc(OC)c(OC)cc3n2C)c1	.	6	.
COc1ccc(Cl)c2sc(N3CCN(C(=O)c4nc5ccccc5s4)CC3)nc12	.	-5	.
Cn1c(SCCC#N)nnc1-c1ccc(F)cc1	4	.	3
COc1ccc2c(C)cc(SCC(=O)c3ccc(F)cc3)nc2c1	.	-6	.
CSc1ccc(/C=N/Nc2ccc(S(=O)(=O)Nc3ccccc3C(=O)O)cc2[N+](=O)[O-])cc1	.	i	.
CCOC(=O)c1ccc(Nc2nc(C(=O)OCC)nc3ccccc23)cc1	2	-17	-22
SMILES	Sa RN4220 lethal	PriA SSB inh	ugtP null kill
O=C(Nc1ccc(F)cc1)Nc1ccc(Nc2ccc(-n3cccn3)nn2)cc1	.	-6	.
Cn1cnnc1S(=O)(=O)C1CCN(C(=O)Cn2nnc3ccccc32)CC1	.	4	.
S=c1[nH]nc(-c2ccccn2)n1N=Cc1ccc(Cl)cc1	8	3	3
O=C(Nc1cnn(C2CCOCC2)c1)c1ccc(C(F)(F)F)nc1	.	-10	.
O=C(CSc1nc2ccccc2o1)N1CC(Oc2nc3ccccc3s2)C1	.	-9	.
CCCN(CCC)c1nc(-c2ccccn2)nc2ccccc12	99*	-7	100*
N=c1c2c(n(Cc3ccc(Br)cc3)c3c1CCC3)CCCC2	41	12	99*
CCn1cc(C(=O)O)c(=O)c2cc(F)c(N3CCN(C(=S)NC(=O)c4cccc(F)c4)CC3)cc21	12	-11	9
Cc1c(-n2c(-c3ccccc3)csc2=NC(=O)c2ccccc2)c(=O)n(-c2ccccc2)n1C	.	44*	.
Cc1nsc(C(=O)NCCC2=CCCCC2)n1	.	-14	.
O=[N+]([O-])c1cccc(/C=[N+](\[O-])c2ccccc2)c1	.	-29	.
Nc1c(C(=O)Nc2nc3ccccc3s2)sc2nc(-c3cccs3)ccc12	80	-21	99*
CCCn1c(=NC(=O)c2ccc(Cl)s2)sc2c(OC)ccc(OC)c21	.	-17	.
CC(=O)N1N=C(c2ccccc2)CC1c1ccccc1[N+](=O)[O-] (stereo not drawn)	7	3	-4
CC(C)(C)OC(=O)N1CCC(c2cc(C(N)=O)n[nH]2)CC1	.	39*	.
NC(=O)CNC(=O)C1CN(c2nc3c(C(F)(F)F)cccc3s2)C1	.	2	.
CC1(C)Cc2ccccc2C(COc2ccccc2)=N1	.	8	.
O=C(CCSc1ccccc1)N(Cc1ccco1)C1CCOCC1	.	0	.
COC(=O)c1ccc(C(=O)NCCn2ccnc2-c2ncccn2)cc1	.	35	.
Cc1ccc(C(=O)N2CCN(c3ccc(NC(=S)NC(=O)Cc4ccccc4)cc3)CC2)cc1	6	12	90*
O=C(Nc1ncc([N+](=O)[O-])s1)c1ccc2c(c1)OCO2	.	1	.
CC(C)(C)CC(=O)NCCn1ncc2c(=O)n(Cc3ccccc3)cnc21	.	-37	.
CCCN1CCCc2cc(CCNC(=O)CCc3ccccc3)ccc21	.	62	.
Cc1[nH]c2ccccc2c1C=NNc1nc2ccccc2[nH]1	.	41*	.
Cc1onc(-c2c(Cl)cccc2Cl)c1COC(=O)c1ccc(Cl)cc1	5	-12	89*
SMILES	Sa RN4220 lethal	PriA SSB inh	ugtP null kill
O=C([C@@H]1CC=CCC1)N1CCC(CSc2ccccn2)CC1	.	-4	.
O=C(Nc1cccc(NC(=O)c2c(F)cccc2F)n1)c1c(F)cccc1F	5	1	4
Cn1cc([C@H]2C(C(=O)c3ccco3)=C(C(F)(F)F)Nc3ncnn32)cn1	.	-2	.
NC(=NOC(=O)N1c2ccccc2Sc2ccccc21)c1ccccc1	.	18	.
Cc1nn(C2CCS(=O)(=O)C2)c2nc(-c3ccccc3)cc(C(=O)Nc3ccc(N(C)C)cc3)c12 (stereo not drawn)	.	44	.
COc1ccccc1C1CC(=O)Oc2cc(C)c(Cl)c(C)c21 (stereo not drawn)	1	-12	28
CCOc1ccc(NC(=O)COc2ccccc2)c([N+](=O)[O-])c1	10	7	-66
Cc1ccsc1C=NNC(=O)c1nnn(-c2nonc2N)c1C	-1	4	-3
COc1ccc(C=NNc2cc(C)nc3ccc(OC)cc23)c(OC)c1	8	41*	-9
Cc1nn(Cc2ccccc2)c(=O)c2c1cnn2C(C)(C)C	.	-24	.
COc1cccc(C(=O)Oc2c(CN3CCOCC3)cc(Cl)c3cccnc23)c1	7	26	2
CN1CCOc2ccc(NS(=O)(=O)c3ccc(N4CCCCS4(=O)=O)cc3)cc2C1=O	.	-10	.
CC(CCc1oc2ccc(Br)cc2c1-c1ccc(C)o1)=NO	-5	32	89*
Cc1ccccc1-c1nc(C#N)c(N2CCCCC2)o1	7	59*	15
CCCn1c(=O)c(C(=O)Nc2cccc(C)c2)c(O)c2ccccc21	7	3	84*
CN1CC=C(/C=C/c2ccc(-c3ccccc3)cc2)CC1	21	0	93*
CCCCn1c(SCC(=O)Nc2nccs2)nc2ccccc2c1=O	5	-11	5
Cc1nc2cc(C(=O)OCC(=O)NC34CC5CC(CC(C5)C3)C4)ccc2n1-c1ccccc1	-7	30	-13
Cc1ccc(OCC(=O)OCCN2C(=O)c3ccccc3C2=O)cc1C	.	-35	.
CCc1nnc(NC(=O)c2cc(Cl)ccn2)s1	6	81*	-15
O=C(CSc1nccn(-c2cccc(F)c2)c1=O)Nc1ccc(Cl)cc1F	0	-3	8
BrC(/C=C\c1ccccc1)=NNc1nc(N2CCOCC2)nc(N2CCOCC2)n1	.	11	.
COc1ccc(-c2coc3cc(OCCN4CC(C)OC(C)C4)ccc3c2=O)cc1 (stereo not drawn)	.	-11	.
C=CCOC(=O)C1=C(C)NC(SC)=C(C#N)C1c1ccc(OCC)cc1 (stereo not drawn)	-2	-19	91*

High-throughput results: PubChem, several laboratories
